In PubChem BioAssay (Tox21) one finds Potency data, which are given here for 26 compounds.

Results filed as inconclusive are left out. Where a call stands in place of a potency, no number is given. Calls of active or inactive are those of the source. The call rests on the fitted dose curve; in most records, active means well fitted cell-killing curve with a large enough effect in the repeat runs; inconclusive means weak or mixed curves; inactive means flat fitted curve, though single readings scatter.

The assay can be described thus: qHTS RealTime-Glo MT Cell Viability Assay in HepG2 cells - 16 hour (AID 1224885). Further: nearly all actives have a fitted effect of over 50% in size. Particulars: RealTime-Glo luminescence; series mostly up to 76.8 µM. The method, boiled down: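 qHTS, HepG2, 600 cells/well, RealTime-Glo (NanoLuc + prosubstrate) added with cells; 5 h preincubation; DMSO compound addition; 37 C; luminescence at 0/8/16/24/32/40 h.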
On the technique in general: In qHTS, concentration-response curves come from the screen itself.
Consider `CCCCC(=O)O`, for which the Potency result is “inactive”.

In the case of `CC(O)CNCC(C)O` (stereo unspecified), the Potency entry was “inactive”.

`CC(C)c1ccc(C(C)C)cc1`: the Potency entry was “inactive”.

Turning to `NC1CCCCC1N` (stereo unspecified), the Potency result is “inactive”.

As for `CCCOCC(C)O` (stereo unspecified), the Potency entry is “inactive”.

Consider `Cc1ccc(C)c(S(=O)(=O)O)c1`, for which the Potency result was “inactive”.

As to `CCCCCCCCO`, the Potency entry was “inactive”.

Take `C=CC(=O)NCOCCCC`: the Potency entry is “inactive”.

Consider `O=C1C(N(CO)C(=O)NCO)N(CO)C(=O)N1CO` (stereo unspecified), for which the Potency entry was “inactive”.

`NCCNCCNCCN`: the Potency result is “inactive”.

For `COc1ccc(N)c(OC)c1`, the Potency entry was “inactive”.

With `O=C(Cl)c1ccc(C(=O)Cl)cc1`, the Potency result is “inactive”.

Regarding `CC(=O)OC(C)(C)C1CC=C(C)CC1` (stereo unspecified), the Potency result was “inactive”.

As to `CC(=O)OCCC(C)C`, the Potency entry was “inactive”.

Consider `CO[Si](CCCNCCN)(OC)OC`, for which the Potency entry is “inactive”.

As for `CCn1cc(C(=O)O)c(=O)c2cc3c(cc21)OCO3`, the Potency entry is “inactive”.

In the case of `CC1(C)[C@@H](O[C@H]2O[C@H](C(=O)O)[C@@H](O)[C@H](O)[C@H]2O[C@@H]2O[C@H](C(=O)O)[C@@H](O)[C@H](O)[C@H]2O)CC[C@]2(C)[C@H]3C(=O)C=C4[C@@H]5C[C@@](C)(C(=O)O)CC[C@]5(C)CC[C@@]4(C)[C@]3(C)CC[C@@H]12`, the Potency entry is “inactive”.

On to `CCCCCCCC(=O)O`, for which the Potency result was “inactive”.

As to `CCCCCC(C)=O`, the Potency result is “inactive”.

Regarding `COc1cc(NC(=O)CC(C)=O)c(OC)cc1Cl`, the Potency result is “inactive”.

For `COCN(COC)c1nc(N(COC)COC)nc(N(COC)COC)n1`, the Potency entry was “inactive”.

Turning to `Brc1ccc(Oc2ccc(Br)cc2)cc1`, the Potency entry is “inactive”.

As to `O=C(NCC1CCCCN1)c1cc(OCC(F)(F)F)ccc1OCC(F)(F)F` (stereo unspecified), the Potency entry is “inactive”.

`CCOC(=O)c1ccc(O)cc1`: the Potency entry was “inactive”.

For the compound `Oc1ccc(Cc2ccccc2O)cc1`, the Potency result was “inactive”.

As for `COC(=O)/C=C\C(=O)OC`, the Potency result was “inactive”.
